“And” between values parts separate entries of the source, which are not always exact repeats. Equal entries are not always repeated.
target: Glucocorticoid receptor (Homo sapiens) (UniProt P04150); experiment: GR-EFC Redistribution (AID 451); conditions: CHO-K1 GR-EFC translocation, beta-gal luminescence, 2 h
Description: NIH Molecular Libraries Screening Centers Network [MLSCN]
NIH Chemical Genomics Center [NCGC]
The glucocorticoid receptor (GR) is a cytoplasmic receptor that belongs to the nuclear receptor family of ligand-dependent transcription factors. Upon glucocorticoid binding to its receptor, the glucocorticoid-GR complex translocates into the nucleus, where it binds as a dimer to specific DNA sequences (glucocorticoid response elements), enhancing or suppressing transcription of a wide variety of glucocorticoid-responsive genes. In addition to their important roles in normal physiology and metabolism, glucocorticoids are administered exogenously as treatments for a wide variety of allergic, autoimmune, and neoplastic conditions. Identification of compounds that modulate aspects of GR signalling would be useful in dissecting glucocorticoid response pathways as well as developing GR modulators with more targeted clinical effects.
Traditionally, GR modulators have been identified using receptor binding or direct transactivation assays. However, assays for glucocorticoid-dependent nuclear translocation can also be used to screen for compounds affecting GR signaling.
Immunocytochemical staining has been used to assay for GR translocation, but is not suitable for high throughout screening due to the multiple reagent addition and wash steps required. Recently, a novel cell-based GR assay in Enzyme Fragment Complementation (EFC) format was developed by DiscoveRx (Fremont, CA). The assay uses EFC of b-galactosidase (b-gal) as an indicator of GR-translocation in engineered CHO-K1 biosensor cells. The enzyme acceptor (EA) fragment of b-gal resides in the nucleus , as designed through the use of a proprietary set of sequence additions and modifications. The small peptide enzyme donor (ED) fragment of b-gal is fused directly to the C-terminus of GR, and is localized in the cytoplasm is the absence of receptor signaling. Upon binding to a GR ligand, the complex translocates to the nucleus, where intact enzyme activity is restored by complementation and b-gal activity is detected. We optimized this GR-EFC assay in homogenous 1536-well plate assay format for high throughput screening.
NCGC Assay Protocol Summary:
CHO-K1 cells stably expressing NLS-enzyme acceptor fragment (EA) of b-gal and GR-enzyme donor (ED) fragment of b-gal were maintained in F12 medium (Invitrogen, Carlsbad, CA) at 37 Celsius degrees under a humidified atmosphere containing 5% CO2 and 95% air. The medium contained 10% FBS, 2 mM L-glutamine, 50 U/ml penicillin 50 ug/ml streptomycin, and 250 ug/ml hygromycin and 500 ug/ml G418 (Invitrogen).
GR-translocation was measured beta-gal enzyme activity using the PathHunter Detection Kit containing cell membrane permeablizing reagent and beta-gal substrate (DiscoveRx, Fremont, CA). All compounds were screened as titrations from 0.6 nM to 46 uM final concentration. The assay was performed in 1536-well format as follows:
5 uL cell suspension (1,000 cells)/well
Incubation at 37 Celsius degrees for two hours
1.25 uL 1X detection buffer from the kit supplied by DiscoveRx
Incubation at room temperature for one hour
Read plate in luminescence mode in ViewLux plate reader (PerkinElmer)
Keywords: NIH Roadmap, MLSCN, MLI, MLSMR, GR-EFC, GREFC, qHTS, NCGC
Potency means the concentration at half of the fitted maximal effect.

Sequence of Glucocorticoid receptor (Homo sapiens) (P04150 whole entry, looked up): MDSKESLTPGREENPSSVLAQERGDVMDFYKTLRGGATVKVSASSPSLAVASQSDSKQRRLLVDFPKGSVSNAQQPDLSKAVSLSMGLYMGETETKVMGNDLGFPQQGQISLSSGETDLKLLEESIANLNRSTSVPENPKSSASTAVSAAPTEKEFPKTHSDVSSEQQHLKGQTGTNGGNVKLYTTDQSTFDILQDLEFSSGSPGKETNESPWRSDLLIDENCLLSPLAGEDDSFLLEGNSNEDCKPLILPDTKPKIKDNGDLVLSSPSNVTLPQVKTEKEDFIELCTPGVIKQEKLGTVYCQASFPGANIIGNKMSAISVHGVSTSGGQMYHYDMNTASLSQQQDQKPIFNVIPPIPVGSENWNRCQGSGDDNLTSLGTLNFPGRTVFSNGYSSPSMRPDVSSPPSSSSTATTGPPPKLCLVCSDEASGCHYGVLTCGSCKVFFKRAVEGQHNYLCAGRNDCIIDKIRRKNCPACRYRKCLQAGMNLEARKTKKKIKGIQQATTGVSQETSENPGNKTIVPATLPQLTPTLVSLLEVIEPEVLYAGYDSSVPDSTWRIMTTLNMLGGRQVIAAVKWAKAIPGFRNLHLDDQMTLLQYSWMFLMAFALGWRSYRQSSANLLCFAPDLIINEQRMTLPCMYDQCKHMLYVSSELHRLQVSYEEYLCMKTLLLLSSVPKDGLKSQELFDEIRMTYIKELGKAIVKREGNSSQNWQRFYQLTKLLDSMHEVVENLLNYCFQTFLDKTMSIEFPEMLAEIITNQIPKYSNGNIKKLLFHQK

Potency, inactive:
CCNc1ncc2nc(-c3ccc(F)cc3)c(=O)n(C)c2n1 > 46 µM, COc1cccc(Nc2ncc3nc(C)c(=O)n(CCC#N)c3n2)c1 > 46 µM, O=c1c(-c2ccc(Cl)cc2)nc2cnc(N3CCOCC3)nc2n1CCc1ccccc1 > 46 µM, O=c1c(-c2cc(F)cc(F)c2)nc2cnc(N3CCOCC3)nc2n1CCc1ccccc1 > 46 µM, CN1CCCC[C@@H]1CCN1c2ccccc2Sc2ccc(S(C)=O)cc21 (stereo not given in full) > 20.6 µM and > 9.22 µM, CN(C)C(=O)c1ccc(-c2ccc3ncnc(NCc4cccs4)c3c2)cc1 > 46 µM, Cn1c(=O)c(CCc2ccccc2)nc2cnc(Nc3ccccc3)nc21 > 46 µM, COCC(=O)N1CCC2(CCN(Cc3nccs3)CC2)CC1 > 46 µM, CC(C)CN1CCC2(CC1)CCN(S(=O)(=O)c1ccccc1)CC2 > 46 µM, O=C(Nc1ccccc1)N1CC[C@@]2(CCCN(C(=O)c3ccncc3)C2)C1 > 46 µM, O=c1c(-c2cc(F)cc(F)c2)nc2cnc(N3CCOCC3)nc2n1-c1ccccc1 > 46 µM, COc1ccc(C(=O)N2CCC3(CCCN(C(=O)NC(C)C)C3)CC2)cc1 > 46 µM, Clc1ccccc1-c1nc(NCCN2CCOCC2)c2ccccc2n1 > 46 µM, COCCNc1ncnc2ccc(-c3ccccc3CN(C)C)cc12 > 46 µM, O=C(c1ccncc1)N1CCC2(CCCN(Cc3ccccc3)C2)CC1 > 46 µM, O=C(c1cccc(F)c1)N1CCC2(CC1)CN(c1ccccc1)C2 > 46 µM, NS(=O)(=O)c1cc([C@@]2(O)NC(=O)c3ccccc32)ccc1Cl > 20.6 µM, COCCn1c(=O)c(-c2cccc(C#N)c2)nc2cnc(Nc3ccccc3)nc21 > 46 µM, Cc1nc2cnc(N(C)C)nc2n(C)c1=O > 46 µM, COc1ccccc1CNc1cc(-c2ccoc2)ncn1 > 46 µM, CN1CCC2(CC1)CCN(C(=O)c1cccc(F)c1)CC2 > 46 µM, COc1ccc(NC(=O)N2CCCC3(CCN(C(=O)c4ccc(OC)cc4)CC3)C2)cc1 > 46 µM, COc1ccccc1-c1ccc2ncnc(N(C)Cc3ccco3)c2c1 > 46 µM, O=C(Nc1ccccc1)N1CCCC2(CCN(S(=O)(=O)c3ccccc3)CC2)C1 > 46 µM, N#Cc1cccc(NC(=O)N2CCC3(CC2)CCN(C(=O)c2cnccn2)CC3)c1 > 46 µM, COc1ncc2nc(-c3ccc(F)cc3)c(=O)n(CCC#N)c2n1 > 46 µM, COc1ccc(-n2c(=O)c(-c3ccc(F)cc3)nc3cnc(OC)nc32)cc1 > 46 µM, COCCn1c(=O)c(-c2cccs2)nc2cncnc21 > 46 µM, Cc1cnc(CNc2ncncc2-c2cccc(NS(C)(=O)=O)c2)cn1 > 46 µM, c1ccc(CNc2cc(-c3ccoc3)ncn2)cc1 > 46 µM, COc1ccc(-c2nc3cnc(OC)nc3n(C)c2=O)cc1 > 46 µM, COc1ccccc1CCn1c(=O)c(-c2cn(C)c3ccccc23)nc2cncnc21 > 46 µM, O=C(c1csnn1)N1CCC2(CC1)CCN(c1ccncc1)CC2 > 46 µM, COc1ccc(CNc2ccnc(-c3c(C)noc3C)n2)c(OC)c1 > 46 µM, CCNc1ncc2nc(-c3ccc(OC)cc3)c(=O)n(CCc3ccccc3)c2n1 > 46 µM, O=C(c1cccc(F)c1)N1CCC2(CCCN(c3ccncc3)C2)CC1 > 46 µM, CN1CCN(c2ncc3nc(-c4ccccc4)c(=O)n(C)c3n2)CC1 > 46 µM, O=C(Nc1ccccc1)N1CC2(CCN(C(=O)c3cc(C(F)(F)F)cc(C(F)(F)F)c3)CC2)C1 > 46 µM, COc1ccc(-c2nc3cnc(N4CCN(C)CC4)nc3n(C)c2=O)cc1 > 46 µM, FC(F)(F)c1ccccc1-c1cc(NCc2cccs2)ncn1 > 46 µM

Source: PubChem BioAssay (NCATS)
